In PubChem BioAssay AID651604 (The Scripps Research Institute Molecular Screening Center, 2012) one finds inhibition data, which are given here for two molecules.

Broadly, the inhibition is the percentage by which the read-out fell short of the control.

The campaign covered roughly 1,500 compounds. About 1,400 (93%) were called active. Rule as the data show it: active = inhibition above about 9.5%; inactive = the rest. The set was probably picked from earlier hits. A selection follows.

This assay in a line: binders of control antibody PGV04, counter-screen for PG9 antibody binder project, biochemical, TR-FRET, distinct HIV envelope site (AID 651604). To be noted: TR-FRET PGV04 antibody-gp120 binding, at 6.7 µM, stronger effect = higher value. Background: The purpose of a counterscreen is to sort out artefacts and off-target activity.
Consider `CCN(CC)C(=O)c1ccc(NC(=O)c2sccc2-c2ccccc2)cc1`, for which the inhibition was 25.4% (active).
The same measure for `N#CC1=C(N)Oc2c(c(=O)oc3ccccc23)C1c1ccccc1OC(=O)c1cccs1` (configuration not stated): 28% (active).
